# The list is not random: actives were taken first. Their share in the collection is about 2.3%.
# Mcl1-Bid inh: disrupts binding of human Mcl-1 to Bid peptide; inhibition, % at 21.7 µM; actives 0.97% (n = 220,000); Q07820; TR-FRET Mcl-1/Bid-Dy647 peptide binding, 1536-well;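 active = compounds that cut the binding signal by more than half at the single screening dose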;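 note: His-tagged Mcl-1 with europium anti-His antibody binding Bid BH3 peptide; 0% = Mcl-1 plus peptide wells and 100% = peptide-only wells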
# Bim-Mcl-1: human Bim-Mcl-1 interaction inhibition; Q07820; Bead-based flow cytometry, Bim peptide-Mcl-1 binding; inhibition, % at 10 µM; actives 0.1% (n = 190,000); AID 1009; in the data active = inhibition above about 40%;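 note: 0% = no compound tracer wells and 100% = peptide blocker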
# Mcl1 Noxa PPI: disrupts binding of human Mcl-1 to Noxa peptide; TR-FRET Mcl-1/Noxa peptide binding, 2 h; inhibition, % at 21.7 µM; actives 1.5% (n = 220,000);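 active = compounds that cut the protein-peptide binding signal by more than 50% relative to plate controls in a single-dose test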;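 note: His-tagged Mcl-1 with rhodamine Noxa BH3 peptide and terbium anti-His antibody; 0% = Mcl-1 plus Noxa peptide wells and 100% = peptide-only wells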
# GLD-1 TGE inh: GLD-1-TGE RNA interaction inhibition (C. elegans). inhibition, % at 5.96 µM. actives 0.44% (n = 320,000). purified GLD-1 + fluorescein TGE RNA, fluorescence polarization. Q17339;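 active = percent inhibition above a per-plate cutoff, the plate mean of test compounds plus 3 SD, cut at about 30% in these data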;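 note: 0% = DMSO wells with GLD-1 and probe and 100% = wells lacking GLD-1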
# Target sequence (Q17339 whole entry, looked up): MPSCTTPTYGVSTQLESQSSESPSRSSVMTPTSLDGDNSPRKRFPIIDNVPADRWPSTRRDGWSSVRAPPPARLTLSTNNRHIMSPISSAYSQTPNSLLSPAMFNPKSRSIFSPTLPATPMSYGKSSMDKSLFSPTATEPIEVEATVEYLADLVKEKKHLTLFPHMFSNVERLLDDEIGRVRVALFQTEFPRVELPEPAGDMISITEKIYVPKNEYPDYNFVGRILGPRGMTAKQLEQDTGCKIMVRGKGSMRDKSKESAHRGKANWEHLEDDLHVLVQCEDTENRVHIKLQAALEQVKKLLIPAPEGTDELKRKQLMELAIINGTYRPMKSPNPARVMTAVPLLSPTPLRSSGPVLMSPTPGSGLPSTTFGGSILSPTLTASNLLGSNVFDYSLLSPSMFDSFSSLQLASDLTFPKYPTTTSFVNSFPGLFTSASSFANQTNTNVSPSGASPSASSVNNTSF
# MCL1-BIM inh: MCL1-BIM-BH3 interaction inhibition (human) | actives 0.68% (n = 320,000) | AID 2057 | GST-MCL1 / FITC-Bim-BH3 fluorescence polarization | inhibition, % at 10.9 µM | Q07820;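 active = inhibition above the mean inhibition of all tested compounds plus 3 SD, set per campaign, cut at about 40% in these data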;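 note: 0% = DMSO wells and 100% = unlabeled Bim-BH3 peptide control; higher means more loss of mP so more displacement of Bim peptide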
# BCLXL inh: Bcl-xL (human) inhibition. GST-Bcl-xL / FITC-Bim BH3 peptide fluorescence polarization. inhibition, % at 10.9 µM. actives 0.7% (n = 320,000). AID 2129;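 active = inhibition above the mean of all tested compounds plus 3 SD, cutoff set per campaign, cut at about 30% in these data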;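 note: 0% = DMSO wells and 100% = unlabeled Bim-BH3 peptide competitor; inhibitors lower millipolarization by displacing the labeled peptide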
# Bcl-xL conf: Bcl-xL (human) inhibition, MCL1 counter-screen confirmation. shares compounds with MCL1-BIM inh. GST-Bcl-xL / FITC-Bim BH3 peptide FP binding. inhibition, % at 10.9 µM. actives 54% (n = 1,700);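 active = inhibition above a cutoff equal to the mean inhibition of all tested compounds plus 3 SD, cut at about 30% in these data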;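 note: 0% = DMSO wells and 100% = unlabeled Bim BH3 control peptide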
# MCL1 BIM confirm: MCL1-BIM-BH3 interaction inhibition, confirmation; shares compounds with MCL1-BIM inh; GST-MCL1 / FITC-Bim-BH3 fluorescence polarization; inhibition, % at 10.9 µM; actives 61% (n = 1,700);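 active = inhibition above the average of all tested compounds plus 3 SD, cut at about 40% in these data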;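 note: 0% = DMSO wells and 100% = unlabeled Bim-BH3 control peptide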
# Numbers without * were called inactive; x = no result given; + = active, no number.
SMILES,Mcl1-Bid inh,Bim-Mcl-1,Mcl1 Noxa PPI,GLD-1 TGE inh,MCL1-BIM inh,BCLXL inh,Bcl-xL conf,MCL1 BIM confirm
CSc1nnc(N2C(=O)C(O)=C(C(=O)c3ccco3)C2c2ccccc2F)s1 (stereo not given),x,x,x,86*,80*,70*,25,25
c1ccc(NC2=Nc3cccc4cccc2c34)cc1,-29,1,19,-4,-19,-3,x,x
ClCc1nc2ccccc2n1Cc1ccccc1,x,x,x,57*,160*,129*,54*,79*
CSC(=O)NC(=O)NC(=O)c1ccc([N+](=O)[O-])cc1,-13,x,-9,2,-7,7,x,x
Cn1nc([N+](=O)[O-])c(C(C#N)c2ccccn2)c(Cl)c1=O (stereo not given),-26,-1,5,25,60*,48*,23,15
CC(C)CCN1C(=O)c2cccc3c(N)ccc(c23)C1=O,x,x,x,185*,+,173*,145*,164*
COc1ccc(OC)c(C(=O)NC(CC(N)=O)c2ccc(N3CCCCCC3)c([N+](=O)[O-])c2)c1 (stereo not given),x,x,x,-5,9,5,x,x
O=C(Nc1ccc2oc(=O)ccc2c1)c1cc2ccccc2o1,14,-12,-5,1,1,3,x,x
C/C(=N\NC(=O)c1cccc(O)c1)c1cccc(NC(=O)c2ccc(F)cc2)c1,x,x,x,-1,4,4,x,x
Cc1cc(N2CCN(C)CC2)nc2ccc(NC(=S)N3CCCCC3)cc12,-93,-1,24,x,x,x,x,x
COCCNC(=O)NC(=O)CN1CCCc2ccccc21,-21,-1,12,-5,74*,51*,7,12
COc1cccc(CN2CCC(n3nccc3NC(=O)CCCc3ccccc3)CC2)c1,x,x,x,-7,1,0,x,x
Cc1ccc(C)c(NC(=O)CSc2nnc(NC(=O)C3CC3)s2)c1,x,x,x,8,12,5,x,x
Cc1ccc(C(=O)OCC(=O)NC(=O)c2ccc(C(C)(C)C)cc2)c(O)c1,x,x,x,26,70*,62*,-4,-6
Cc1cc(C)c(S(=O)(=O)/N=C2\C=C(NS(=O)(=O)c3ccccc3)C(=O)c3ccccc32)c(C)c1,x,x,x,4,12,1,x,x
O=C(O)c1cccc(N2C(=O)c3cc([N+](=O)[O-])cc4cc([N+](=O)[O-])cc(c34)C2=O)c1,x,x,x,2,47*,15,21,45*
CCOC(=O)C1=C(COC(=O)CCOc2ccccc2)NC(=O)NC1C (stereo not given),x,x,x,-2,0,0,x,x
CN1CCN(C(c2ccc(C(F)(F)F)cc2)c2cc(Cl)c3cccnc3c2O)CC1 (stereo not given),x,x,x,-1,34,12,x,x
COc1ccccc1N(C(=O)c1snc(C(N)=O)c1N)C(C(=O)NC1CCCC1)c1ccc(N(C)C)cc1 (stereo not given),x,x,x,3,-3,0,x,x
CN1C[C@@H]2C(c3ccc(C(F)(F)F)cc3)C3(c4ccc(C#N)cc4)CC2(C3)[C@H]1c1ccccc1 (stereo not given in full),-109,x,-15,-1,-4,1,x,x
CC1CCCCN1C(=O)Cn1nnc(-c2cccnc2)n1 (stereo not given),-10,-2,16,74*,91*,85*,73*,110*
CSc1nsc(/C=C/Nc2ccc(O)cc2C)c1C#N,-29,-3,55*,71*,49*,60*,43*,8
Cc1ccc(Nc2nc(N)c([N+](=O)[O-])c(NCc3ccccc3)n2)cc1,-2,x,3,8,0,4,x,x
CN(CCC#N)C(=O)COC(=O)c1c2c(nc3ccccc13)/C(=C/c1ccco1)CC2,63*,22,85*,-23,67*,44*,40*,48*
CC(C)CNC(=O)NC(=O)COc1ncnc2sccc12,-15,1,-55,7,54*,14,9,14

# High-throughput results (PubChem BioAssay)
